NLRP3 yeast inh = NALP3 inhibition in yeast; Yeast reconstituted NLRP3/ASC/caspase-1, beta-gal luminescence, 24 h; inhibition, % at 10 µM; 0.39% of 330,000 active; AID 2825;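 active = inhibition of 50% or more; inactive = inhibition below 50%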
TIM10 inh = growth inhibitors of TIM10 yeast strain; 1.4% of 330,000 active; inhibition, % at 10 µM; S. cerevisiae TIM10 strain growth, BacTiter-Glo luminescence, 24 h;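 active = inhibition of 40% or more at the single tested concentration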;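 note: wild-type TIM10 isogenic control strain grown at permissive 25 °C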
tim10-1 inh = inhibits growth of tim10-1 mutant yeast | S. cerevisiae tim10-1 ts strain growth, BacTiter-Glo, 24 h | 2.2% of 330,000 active | inhibition, % at 20 µM | AID 463190;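 active = inhibition of at least 40%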;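 note: mutant grown at 25 °C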
tim23-1 inh = inhibits growth of tim23-1 mutant yeast; S. cerevisiae tim23-1 growth, BacTiter-Glo luminescence, 24 h; inhibition, % at 20 µM; 1.3% of 330,000 active; AID 463212;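 active = growth inhibition of the mutant yeast at or above 50%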;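 note: temperature-sensitive mutant grown at 25 °C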
PfHsp90 set2 = growth inhibition of yeast expressing Plasmodium Hsp90 | inhibition, % at 9.4 µM | 0.32% of 310,000 active | S. cerevisiae expressing PfHsp90, BacTiter-Glo ATP, 48 h; yeast lacking PDR1 and PDR3 efflux regulators;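 active = every replicate shows inhibition above about 80%, whatever the replicate mean, limit read from the data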
tim10-1 confirm = confirmation of tim10-1 mutant yeast growth inhibitors. 56% of 7,400 active. S. cerevisiae tim10-1 ts strain growth, BacTiter-Glo, 24 h. shares compounds with tim10-1 inh. inhibition, % at 20 µM;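 active = inhibition of yeast growth at or above a set limit in either of two repeat tests at 20 µM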;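 note: tim10-1 mutant grown at permissive 25 °C to find synthetic lethal compounds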
Large screens that a line does not name were inactive (follow-up assays come after a bar, where shown). Most compounds without a hit are left out; they make up all but 3.7% or so of the library.

Clc1ccc(-c2cc(-c3ccccc3)on2)cc1	none
CCc1ccc(NC(=O)CSc2nnnn2C)cc1	none
CCCNC(=O)NC(=O)CSc1nc2ccccc2c(=O)n1Cc1ccncc1	none
FC(F)(F)c1cnc(Nc2ccc(N3CCOCC3)cc2)c(Cl)c1	tim10-1 inh 44 | tim10-1 confirm inactive
Cc1onc(-c2ccccc2)c1C(=O)Nc1nnc(-c2ccncc2)s1	tim10-1 inh 44 (no result: PfHsp90 set2) | tim10-1 confirm 39
Cc1cc(C)c2sc(N(CCN(C)C)C(=O)CCS(=O)(=O)c3ccccc3)nc2c1	none
Cc1ccc(C)c(-c2cc(C(=O)NNC(=S)NCC(C)C)c3ccccc3n2)c1	tim10-1 inh 47.0 | tim10-1 confirm inactive
CCN(CC)C(=O)c1sc(NC(=O)c2cccs2)c(C#N)c1C	tim10-1 inh 44 | tim10-1 confirm inactive
CN(C)c1nc(-c2ccccn2)nnc1-c1ccccc1	tim10-1 inh 40 | tim10-1 confirm inactive
Cc1cccc(C)c1OC(=O)CCN1C(=O)C2C3C=CC(C4CC34)C2C1=O (stereo not given)	tim10-1 inh 41 | tim10-1 confirm inactive
CCc1cc(=O)oc2cc(OC3CCCCC3=O)ccc12 (stereo not given)	tim10-1 inh 43 | tim10-1 confirm inactive
C=CC[C@H]1Cc2c(cccc2[N+](=O)[O-])[C@H](CC=C)N1	none
Cc1nc2c(Cl)c(C)nn2c2c1CCC2	tim10-1 inh 41.1 (no result: PfHsp90 set2) | tim10-1 confirm inactive
O=C(NCCc1c[nH]c2ccccc12)c1cc2sccc2n1Cc1ccccc1	none (no result: PfHsp90 set2)
COc1cnc(-c2ccccn2)nc1Sc1ccccc1Cl	tim10-1 inh 47 (no result: PfHsp90 set2) | tim10-1 confirm 34
O=C(NCCCc1ccccc1)c1cc([N+](=O)[O-])ccc1Cl	tim10-1 inh 41 | tim10-1 confirm inactive
Cc1ccc(C)c(OCc2cc(C(=O)N3CC[C@@H]4CCCC[C@H]4C3)no2)c1	none
COc1ccc(C)cc1NS(=O)(=O)c1ccc(-c2cnc(C3CC3)o2)cc1	tim10-1 inh 43 | tim10-1 confirm inactive
COc1ccccc1-c1cc(C(=O)NCc2ccccc2)no1	tim10-1 inh 43.6 | tim10-1 confirm inactive
Oc1ccc(Br)cc1-c1ccn[nH]1	none
COc1ccc(OCC(=O)N2N=C(C(F)F)CC2(O)C(F)F)cc1 (stereo not given)	tim10-1 inh 52.8 | tim10-1 confirm 42.5
N#C/C(=C\c1ccc(-c2ccc(Br)cc2)o1)C(=O)NCCc1c[nH]c2ccccc12	tim10-1 inh 41 | tim10-1 confirm inactive
CCOC(=O)c1cc(C(C)(C)C)oc1CNC(=O)c1c(C)oc2c1CCCC2	tim10-1 inh 44 | tim10-1 confirm 33
Cc1ccc(S(=O)(=O)N(C)C)cc1NC(=O)C(C)OC(=O)C1CCC1 (stereo not given)	none
Cc1ccc2nc(NC(=O)C3CCCN(S(=O)(=O)c4cccc5nsnc45)C3)sc2c1 (stereo not given)	tim10-1 inh 41 | tim10-1 confirm inactive
O=C(CSc1nnc(COc2ccc(F)cc2)o1)N1c2ccccc2CCc2ccccc21	tim10-1 inh 42.2 (no result: PfHsp90 set2) | tim10-1 confirm inactive
O=C(c1ccc(Sc2cccc(Cl)c2)c([N+](=O)[O-])c1)N1CCN(c2ccccn2)CC1	tim10-1 inh 41.0 (no result: PfHsp90 set2) | tim10-1 confirm inactive
Cc1ccc(S(=O)(=O)N2CCN(C(=O)c3cc(S(=O)(=O)N(C)C)ccc3N3CCCC3)CC2)c(C)c1	none (no result: PfHsp90 set2)
COc1cccc(C(=O)/C=C/c2ccc(OCC#N)c(OC)c2)c1	tim10-1 inh 43 | tim10-1 confirm inactive
COc1ccc(C(=O)Nc2ccc(Cl)c(S(=O)(=O)Nc3ccccc3OC)c2)cc1	tim10-1 inh 41 | tim10-1 confirm inactive
COc1ccc2[nH]c3c(=O)n(N)c(C)nc3c2c1	none
Cc1cccc(NC(=O)C(C)Oc2ccc(C)nc2[N+](=O)[O-])c1 (stereo not given)	none (no result: PfHsp90 set2)
Cc1ccc(NCc2nnc(SCC(=O)N3CCCc4ccccc43)o2)c(C)c1	none (no result: PfHsp90 set2)
COc1ccc(-n2ncc3c2CC(C)(C)CC3NC(=O)c2oc(C)cc2C)cc1 (stereo not given)	tim10-1 inh 44.2 | tim10-1 confirm inactive
CSc1ccccc1C(=O)OCC(=O)N1CCCC1=O	none

Compound activity deposited in PubChem by several laboratories.
